About 1,100 (0.3%) of roughly 370,000 compounds were called active. About 1% were inconclusive and are not listed. What follows is part of a selection rich in actives, with near analogues and random picks from the rest. Values without a mark were called inactive. The call rests on the fitted dose curve; in most records, active means well fitted activation curve with a large enough effect; inconclusive means small, poorly fitted or top-dose-only effect; inactive means flat fitted curve, though single readings scatter.
On the % scale 0 is the no-effect control and ±100 the full control effect; potency means the concentration at half of the fitted maximal effect.

Chain of Relaxin receptor 1 (Homo sapiens) (Q9HBX9 whole entry, looked up): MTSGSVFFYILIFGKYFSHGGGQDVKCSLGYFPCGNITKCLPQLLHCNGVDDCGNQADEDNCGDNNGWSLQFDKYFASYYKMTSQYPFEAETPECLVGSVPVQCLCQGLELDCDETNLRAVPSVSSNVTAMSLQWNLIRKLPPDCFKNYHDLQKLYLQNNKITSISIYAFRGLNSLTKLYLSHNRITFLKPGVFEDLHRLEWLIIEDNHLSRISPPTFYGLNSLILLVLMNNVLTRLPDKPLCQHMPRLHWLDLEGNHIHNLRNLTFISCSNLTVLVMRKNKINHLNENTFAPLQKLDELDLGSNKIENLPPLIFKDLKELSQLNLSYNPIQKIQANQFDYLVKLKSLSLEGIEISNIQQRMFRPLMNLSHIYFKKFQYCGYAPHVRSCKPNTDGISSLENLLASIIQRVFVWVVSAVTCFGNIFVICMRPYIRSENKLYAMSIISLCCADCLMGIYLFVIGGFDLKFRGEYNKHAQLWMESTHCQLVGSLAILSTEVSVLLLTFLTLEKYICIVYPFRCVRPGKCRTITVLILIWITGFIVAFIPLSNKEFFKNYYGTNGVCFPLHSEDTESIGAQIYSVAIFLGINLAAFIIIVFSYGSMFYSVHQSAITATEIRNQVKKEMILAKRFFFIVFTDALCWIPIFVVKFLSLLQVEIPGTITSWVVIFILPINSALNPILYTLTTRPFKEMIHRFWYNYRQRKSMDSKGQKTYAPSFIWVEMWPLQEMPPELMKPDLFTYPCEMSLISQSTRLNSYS

In the experiment the target is Relaxin receptor 1 (Homo sapiens) (UniProt Q9HBX9). The experiment can be described thus: qHTS Assay for Agonists of the Relaxin Receptor RXFP1. Further: nearly all actives have a fitted effect of over 60% in size. The following applies: HEK293T-RXFP1 cAMP TR-FRET, 30 min; series mostly up to 57.5 µM; activation: at the top concentration. The text has this:
NIH Chemical Genomics Center [NCGC] NIH Molecular Libraries Probe Production Centers Network [MLPCN] MLPCN Grant: R03 MH085705-01A1 Assay Submitter (PI): Alexander Agoulnik NCGC Assay Overview: The relaxin hormone is involved in the variety of biological functions in normal tissues and diseases. The role of relaxin is well-established in female reproduction and parturition, mammary gland and endometrial development, maintenance of myometrial quiescence during pregnancy. Relaxin signaling through its G protein-coupled receptor (GPCR) RXFP1 results in ECM remodeling through regulation of collagen deposition, cell invasiveness, proliferation and overall tissue homeostasis. […] Recombinant human relaxin (rhRlx) is currently being tested in clinical trials as a protective agent in congestive heart failure, in treating severe preeclampsia, and as an anti-fibrotic agent in systemic sclerosis. Upon relaxin binding RXFP1 activation leads to the activation of adenylate cyclase (AC) via Gs. cAMP will activate PKA, which phosphorylates many signaling proteins. Thus, detection of cAMP increase is an easy and reliable indication of relaxin receptor activation. To screen for agonists of the relaxin receptor, a HEK293T cell line stably transfected with RXFP1 was used. RXFP1 activation was assayed by changes in cAMP levels as detected with a time-resolved fluorescence energy transfer (TR-FRET) cAMP detection kit.
NCGC Assay Protocol Summary: This is a cell-based assay for cAMP second messenger response to screen for agonists of the RXFP1 receptor. The assay was conducted in the presence of a PDE4 inhibitor (Ro 20174). The cells were lysed and the cAMP levels were measured with a TR-FRET cAMP kit. Presence of cAMP in the cell lysate disrupts binding between the cryptate-labeled anti-cAMP and d2-labeled cAMP pair, leading to a decrease in the TR-FRET signal. Data were normalized to the controls for basal activity (buffer only) and 100% activity (29 nM porcine relaxin). The EC50 values were determined from concentration-response data modeled with the standard Hill equation 1536-well assay protocol for the HEK293 RXFP1 cAMP assay: (1) Add 3 ul HEK293 RXFP1 cell culture. 2000 cells/well in DMEM/F12, 10% FBS, 1x Pen/Strep (dispensed offline with MultiDrop Combi). (2) Incubate 16-24 hr at 37C, 5% CO2. (3) Add 1 ul 400uM Ro20174 in DPBS, 0.05% BSA, 0.005% Tween 20. (3) Add 23 nl compounds in DMSO solution. Final concentration was 0.5 - 58 uM. (4) Incubate 30 min at 37C, 5% CO2. (5) Add 1 ul cAMP-d2 in lysis buffer (HTRF cAMP HiRange kit, CisBio). (6) Add 1 ul anti-cAMP antibody-cryptate in lysis buffer (HTRF cAMP HiRange kit, CisBio). (7) Incubate 30 min at room temperature. (6) Detect the assay plate in a ViewLux plate reader (PerkinElmer) with Ex=320 nm, Em1=615 nm and Em2=665 nm. Keywords: relaxin, RXFP1, RXFP2, G-protein coupled receptor, cAMP, agonist, high throughput screening, MLSMR, MLSCN, NIH Roadmap, qHTS and NCGC
Background: Quantitative high-throughput screening tests each substance at several concentrations.
On to `COc1ccc(S(=O)(=O)N2CCOCC2)cc1NC(=O)CSc1ncnc2ccccc12`, for which the Potency was 15.8 µM (active).
Turning to `Cc1cc(C)cc(NC(=O)Cn2nc(N3CCN(c4ccccc4)CC3)ccc2=O)c1`, the “activation” value is 0.0868%.
For `CC(C)(C)c1ccc(C(=O)NCC(c2ccco2)S(=O)(=O)c2ccc(F)cc2)cc1` (stereo not drawn), the “activation” value is 1.03%.
Same read-out and setting: the value for `O=C(Cn1c(=O)n(-c2ccc(F)cc2)c(=O)c2sccc21)Nc1cccc(C(F)(F)F)c1` was 0.102%; that for `CCCCN1C(=O)c2[nH]nc(-c3ccccc3O)c2C1c1cccc(OCc2ccccc2)c1` (stereo not drawn) was 1.42%.
As to `Cn1c(=O)c2c(ncn2CC(=O)N/N=C/c2cn[nH]c2-c2ccc(F)cc2)n(C)c1=O`, the Potency is 14.1 µM (active).
`COc1ccc(C)cc1N(C)C(=O)c1c(C)oc2ncnc(N3CCOCC3)c12`: the “activation” value was -3.68%.
Turning to `O=C(NC1CC(=O)N(c2ccc(F)cc2)C1)c1ccc(S(=O)(=O)N2CCCC2)cc1` (stereo not drawn), the “activation” value was 1.57%.
For `Cc1ccc(Cl)cc1N(C)C(=O)C1CCCN(c2ncnc3onc(-c4ccc(F)cc4)c23)C1` (stereo not drawn), the “activation” value was 0.553%.
The same measure, in the same setting: the figure for `COc1ccc(S(=O)(=O)N2CCOCC2)cc1NC(=O)Cc1c(F)cccc1Cl` is -0.855%; for `COc1cccc(C(=O)N(Cc2cccc(Cl)c2)Cc2ccco2)c1` it is 1.03%; for `C=Cc1ccc(Cn2c(C(=O)O)c(CNC3CCCC3)c3ccc(C)cc32)cc1` it is 0.0544%.
Still for that read-out and setting: the value for `COC(=O)c1ccccc1NC(=O)c1ccc(COc2ccccc2Cl)o1` was 2.52%.
With `CCC(Sc1nc2n[nH]c(C)c2c(=N)n1-c1ccccc1Cl)C(=O)N(CC)CC` (stereo not drawn), the “activation” value is 3.81%.
The same measure, in the same setting: the figure for `COc1ccc2c(c1)CCc1c(C(=O)Nc3cc(C)ccc3O)noc1-2` is -4.18%; for `CC1=C(c2ccc(F)cc2)S(=O)(=O)N=C1N1CCC(C(=O)NCCc2ccccc2C)CC1` it is 2.67%.
On to `CCOc1ccc2oc(=O)cc(CN3CCN(C(=O)c4ccc(F)cc4)CC3)c2c1`, for which the “activation” value is 1.02%.
Same read-out and setting: the figure for `COc1cccc(-n2c(=O)c3c(C)c(C(=O)N(C)C)sc3n(Cc3cccc(C)c3)c2=O)c1` is 2.04%; for `CCCCOc1ccc(CNC(=O)c2ccc3c(c2)N(C)C(=O)C2CCCCN32)cc1` (stereo not drawn) it is -0.99%; for `O=C(CCn1c(=O)c2sccc2n(Cc2ccc(F)cc2)c1=O)NCc1ccc2c(c1)OCO2` it is 13.4%.
Regarding `Cc1cnc(NC(=O)Cn2cnc3c2c(=O)n(C)c(=O)n3C)s1`, the “activation” value is 15.8%.
Same read-out and setting: the value for `CC(C)(C)OC(=O)N1CCC(c2c(C(=O)N3CCN(c4cccc(Cl)c4)CC3)cnn2-c2cccc(Cl)c2)CC1` was 2.09%.
Still for that read-out and setting: the value for `CCOC(=O)c1c(NC(=O)COc2cc(C)ccc2C(C)C)sc(C)c1C` was 2.49%; that for `CN(CC(=O)Nc1ccc(F)c(F)c1F)C(=O)Cn1cnc2c1c(=O)n(C)c(=O)n2C` was 9.55%.
Still for that read-out and setting: the value for `Cc1ccc2nc3c(cc(C(=O)NC4CCCCC4)c(=N)n3C(C)C)c(=O)n2c1` was 5.26%.
For `COc1cc(Cl)c(NC(=O)C(NS(=O)(=O)c2cccs2)C(C)C)c(OC)c1` (stereo not drawn), the “activation” value was -2.63%.
Take `CCOc1cccc(CC(=O)N2CCc3c([nH]c4ccccc34)C2c2ccc(OC)cc2)c1OCC` (stereo not drawn): the “activation” value is 4.11%.
For the molecule `COc1cccc(C2C(C(=O)Nc3ccc(C)cc3C)=C(C)Nc3c(C(=O)Nc4ccccc4)cnn32)c1` (stereo not drawn), the “activation” value was -1.61%.
Consider `CCCNc1ncnc2c1c(-c1ccccc1)cn2-c1ccc(OCC)cc1`, for which the “activation” value was 4.06%.
Still for that read-out and setting: the figure for `CCOc1ccc(CCNC(=O)CN(c2ccc(C)cc2)S(=O)(=O)N(C)C)cc1OCC` is 2%.
For `COc1ccc(Cn2ccnc2SCC(=O)NCc2ccco2)cc1`, the “activation” value was 2.97%.
With `Cc1cccc(NC(c2cccc(F)c2)c2ccc3ccc(C)nc3c2O)n1` (stereo not drawn), the “activation” value was 1.58%.
Still for that read-out and setting: the figure for `CCOc1ccccc1NC(=O)Cn1c(=O)n(Cc2ccccc2)c(=O)c2c(C)c(C(=O)N(C)C)sc21` is 2.17%; for `O=C(NCCc1ccccc1)c1cnc2sc(N3CCCC3)nn2c1=O` it is 8.9%.
For `Cc1nn(Cc2ccc(F)cc2)c(C)c1NC(=O)c1cc(CC(C)C)on1`, the “activation” value was -1.08%.
Take `Cc1ccc(-c2nn(CCC(=O)Nc3ccc(OC(F)(F)F)cc3)c(=O)c3ccccc23)cc1`: the “activation” value is 6.25%.
Same read-out and setting: the value for `CCOc1ccc(C(=O)Nc2ccc3nc4c(c(Nc5ccccc5OC)c3c2)CCCC4)cc1` was -0.31%; that for `CCN(C(=O)c1sc2cc(OC)ccc2c1Cl)c1ccccc1` was 1.04%.
On to `O=C(c1ccc(C(F)(F)F)cc1)N1CCC(c2nc(-c3ccc(S(=O)(=O)N4CCCC4)cc3)no2)CC1`, for which the “activation” value is -4.31%.
On the same count and under the same terms, the value for `COc1ccc(-c2nc3c(c(SCC(=O)Nc4ccc(C(=O)O)cc4)n2)Cc2ccccc2O3)cc1` was 21.7%; that for `O=C(NCCCc1ccccc1)c1ccc2c(c1)sc1nc(-c3ccc(F)cc3)cn12` was -1.38%; that for `COC(=O)c1ccccc1NC(=O)C(Cc1ccccc1)N1Cc2ccccc2C1=O` (stereo not drawn) was 4.06%.
Still for that read-out and setting: the figure for `O=C(c1ccc2c(c1)N(Cc1ccccc1)C(=O)c1ccccc1S2(=O)=O)N1CCC(Cc2ccccc2)CC1` is 0.856%; for `CCCCN1CC(c2nc3ccccc3n2CCCCOc2ccc(C)cc2C)CC1=O` (stereo not drawn) it is -4.27%.
The same measure, in the same setting: the value for `COc1ccc(S(=O)(=O)Nc2cc3c(C(=O)OC(C)C)c(C)oc3c3ccccc23)cc1` was 1.2%; that for `O=C(Nc1ccc(Br)cc1)c1ccc(Br)c(S(=O)(=O)NCc2ccccc2)c1` was 2.11%; that for `O=C(CSCc1cnn(-c2ccccc2)c1-n1cccc1)NCc1ccc(Cl)cc1` was 0.103%.
Regarding `COc1ccc(Cc2nc3ccc(C(=O)NCc4ccc(OC)cc4OC)cc3o2)cc1`, the “activation” value was -1.3%.

The record behind these values is PubChem BioAssay AID2676 (National Center for Advancing Translational Sciences (NCATS), 2010).
